Only some compounds are listed: those with a hit (about 17% of all), similar ones and a draw of the others.
ATXN viability – reduces viability in counter-screen for ATXN expression inhibitors; 0.49% of 400,000 active; Potency, µM (series often up to 56.7 µM), usual class: cytotoxic; S2 cells (HEK-293 line with an ATXN2-luciferase reporter) viability, CellTiter-Fluor protease fluorescence, 24 h; further: nearly all actives have a fitted effect of over 40% in size
DT40 TDP1 CPT – growth inhibition of DT40 Tdp1-/-;hTDP1 cells with camptothecin (screen for TDP1 inhibitors); chicken DT40 Tdp1-/-;hTDP1 cells + 20 nM CPT, ATP luminescence, 48 h; Potency, µM (titrated, usually from 46.2 µM), actives largely listed as inhibitors; 12% of 420,000 active; AID 686979; further: nearly all actives have a fitted effect of over 55% in size
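Cell growth measured by CellTiter-Glo luminescence after a minimum 48 h, 37 C compound exposure with 20 nM CPT in Tdp1-knockout DT40 cells stably expressing hTDP1, seeded 400/well; qHTS titration format.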
HepG2 viability – counter-screen for TGF-b inhibitors: cytotoxicity in HepG2 cells | 0.76% of 410,000 active | HepG2 CAGA-GFP viability, ATP luminescence, 18 h | Potency, µM (titrated, usually from 46.1 µM), actives largely listed as cytotoxic
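CellTiter-Glo luminescence gave cytotoxicity after 18 hours at 37 degrees C. The cells were HepG2 CAGA-GFP in 1% FBS DMEM, stimulated with 500 pg/mL TGF-beta after compound addition. %Activity was normalised to no-cell wells (complete cell-killing) and DMSO (no toxicity), and curves were fitted and classified.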
ATXN2 expr inh – ATXN2 expression inhibition; HEK-293 ATXN2-luciferase reporter, luminescence, 24 h; Potency, µM (titrated, usually from 57 µM), hits mostly inhibitors; 0.72% of 360,000 active; further: nearly all actives have a fitted effect of over 55% in size
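ATXN2-luciferase reporter cells (luciferase flanked by upstream and downstream ATXN2 gene portions) were treated 24 h at 37 °C with compounds at up to 57 uM. SteadyGlo luminescence gave expression; GF-AFC fluorescence gave viability.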
TGFb inhibitor – TGF-b pathway inhibition | 1.2% of 410,000 active | Potency, µM (top dose mostly 46.1 µM), usual class: inhibitors | HepG2 CAGA-GFP TGF-b/SMAD3 reporter, GFP fluorescence, 18 h; TGF-beta stimulated, 500 pg/mL final | AID 588855; further: nearly all actives have a fitted effect of over 65% in size
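HEPG2 CAGA-GFP, 1000 cells/well; 2 h settle, 37 C; cpd via pin tool; TGF-b 500 pg/mL final; 18 h, 37 C; GFP imaging ex488/em500-530; %Activity normalised to -TGF-b and +DMSO controls; CRC fit, curve class.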
TDP1 cell noCPT – qHTS for Inhibitors of human tyrosyl-DNA phosphodiesterase 1 (TDP1): qHTS in cells in absence of CPT; DT40 Tdp1-/- hTDP1 cells, no CPT, ATP luminescence, 48 h; Potency, µM (top dose mostly 46.2 µM), most hits filed as inhibitors; 15% of 420,000 active; AID 686978, 2013; further: nearly all actives have a fitted effect of over 55% in size
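DT40 Tdp1-/-;hTDP1 cells, no CPT (DMSO vehicle only), 400 cells/well; compounds pin-transferred; ≥48 hr, 37 °C; CellTiter-Glo 30 min RT dark, luminescence read.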
Hits are given with their value. The call rests on the fitted dose curve; in most records, active means well fitted curve in the direction sought with a large enough effect; inconclusive means small, poorly fitted or top-dose-only effect, or another doubt; inactive means no such curve, though single readings can be large; an effect the other way counts as inactive or inconclusive.

What do the screens show for `Cc1cc(C)n(CCn2nc(C)cc2C)n1`?
ATXN viability: inactive; DT40 TDP1 CPT: inactive; HepG2 viability: inactive; ATXN2 expr inh: inactive; TGFb inhibitor: inconclusive; TDP1 cell noCPT: inactive

Results for Cc1cccc(C(=O)Oc2c(Sc3ccccc3)c(C)nn2C(C)(C)C)c1 ?
ATXN viability: inactive; DT40 TDP1 CPT: inconclusive; HepG2 viability: inactive; ATXN2 expr inh: inactive; TGFb inhibitor: inconclusive; TDP1 cell noCPT: 23µM

How did O=C(Nc1cccc(S(=O)(=O)N2CCCCCC2)c1)c1cc(=O)c2ccccc2o1 do in these assays?
ATXN viability: inactive; DT40 TDP1 CPT: 23.1µM; HepG2 viability: inactive; ATXN2 expr inh: inactive; TGFb inhibitor: inconclusive; TDP1 cell noCPT: 13µM

Results for CCN(CC)S(=O)(=O)c1ccc(OC(C)C)c(NC(=O)C2=COCCO2)c1 ?
ATXN viability: inactive; DT40 TDP1 CPT: inconclusive; HepG2 viability: inactive; ATXN2 expr inh: inactive; TGFb inhibitor: inactive; TDP1 cell noCPT: inconclusive

Results for CC1=NN(Cc2ccccc2)C(=O)C1C(c1ccccc1)C(C#N)C#N (stereo unspecified) ?
ATXN viability: inactive; DT40 TDP1 CPT: 21µM; HepG2 viability: inactive; ATXN2 expr inh: inactive; TGFb inhibitor: inactive; TDP1 cell noCPT: 26µM

How did COc1ccc(-c2csc(NC(=O)CCN3C(=O)C4CC=CCC4C3=O)n2)cc1OC (stereo unspecified) do in these assays?
ATXN viability: inconclusive; DT40 TDP1 CPT: 21µM; HepG2 viability: inactive; ATXN2 expr inh: inactive; TGFb inhibitor: inactive; TDP1 cell noCPT: 18µM

Results for CCOC(=O)c1c(C)oc2ncnc(N3CCN(c4cccc(Cl)c4)CC3)c12 ?
ATXN viability: inconclusive; DT40 TDP1 CPT: inconclusive; HepG2 viability: inactive; ATXN2 expr inh: inconclusive; TGFb inhibitor: 11µM; TDP1 cell noCPT: 16µM

Results for CCOC(=O)C1(C)CCN1C(=O)c1csnn1 (stereo unspecified) ?
ATXN viability: inactive; DT40 TDP1 CPT: inactive; HepG2 viability: inactive; ATXN2 expr inh: inactive; TGFb inhibitor: inactive; TDP1 cell noCPT: inactive

What do the screens show for `COC(=O)c1ccc(C)c(NC(=O)CCCN2C(=O)NC(C)(C)C2=O)c1`?
ATXN viability: inconclusive; DT40 TDP1 CPT: inactive; HepG2 viability: inactive; ATXN2 expr inh: inactive; TGFb inhibitor: inactive; TDP1 cell noCPT: inactive

What do the screens show for `O=S(=O)(Nc1ccc(Cc2ccncc2)cc1)c1ccc(Cl)c(Cl)c1`?
ATXN viability: inactive; DT40 TDP1 CPT: inconclusive; HepG2 viability: inactive; ATXN2 expr inh: inactive; TGFb inhibitor: inconclusive; TDP1 cell noCPT: inconclusive

What do the screens show for `CC[C@@H](C)[C@@H]1CN([C@@H](C)CN2CCC[C@H]2CN2C(N)=NC[C@H]2CC(C)C)C(=N)N1CCCC1CCCC1`?
ATXN viability: inactive; DT40 TDP1 CPT: inconclusive; HepG2 viability: inactive; ATXN2 expr inh: inactive; TGFb inhibitor: inactive; TDP1 cell noCPT: 23.1µM

How did Cc1c(C(=O)NCCC#N)sc(=O)n1Cc1ccccc1F do in these assays?
ATXN viability: inactive; DT40 TDP1 CPT: inactive; HepG2 viability: inactive; ATXN2 expr inh: inactive; TGFb inhibitor: inactive; TDP1 cell noCPT: inactive

What do the screens show for `C=CCc1cc(C=O)cc(OC)c1OCc1ccc(Cl)cc1`?
ATXN viability: inactive; DT40 TDP1 CPT: inconclusive; HepG2 viability: inactive; ATXN2 expr inh: inactive; TGFb inhibitor: inconclusive; TDP1 cell noCPT: 18.4µM

Results for Cc1ccnc2nc(C(=O)N3CCN(S(=O)(=O)c4ccccc4)CC3)nn12 ?
ATXN viability: inactive; DT40 TDP1 CPT: inactive; HepG2 viability: inactive; ATXN2 expr inh: inactive; TGFb inhibitor: inactive; TDP1 cell noCPT: inactive

Results for COc1ccc(CN(C)CCCn2cnc3c(OCc4ccccc4)ncnc32)cc1 ?
ATXN viability: inactive; DT40 TDP1 CPT: inconclusive; HepG2 viability: inactive; ATXN2 expr inh: inactive; TGFb inhibitor: inactive; TDP1 cell noCPT: inconclusive

Results for CCOC(=O)N1CCC(NC(=O)c2cc(C(=O)NC3CCN(Cc4ccccc4)CC3)ccc2CO)CC1 ?
ATXN viability: inactive; DT40 TDP1 CPT: 1.8µM; HepG2 viability: inactive; ATXN2 expr inh: inactive; TGFb inhibitor: inactive; TDP1 cell noCPT: inactive

What do the screens show for `COC(=O)CCC(C)C1CCC2C3C(OC(C)=O)CC4CC(O)CCC4(C)C3CC(O)C12C` (stereo unspecified)?
ATXN viability: inactive; DT40 TDP1 CPT: inconclusive; HepG2 viability: inactive; TGFb inhibitor: inactive; TDP1 cell noCPT: 16µM

What do the screens show for `Cc1cnc(SCC2CCCO2)nc1C1CCCN(C(=O)c2ccc(S(N)(=O)=O)cc2)C1` (stereo unspecified)?
ATXN viability: inactive; DT40 TDP1 CPT: inactive; TDP1 cell noCPT: inconclusive

How did C/C(=N\NC(=O)c1csc(C)c1C)c1ccc(C)s1 do in these assays?
ATXN viability: inactive; DT40 TDP1 CPT: 2.6µM; HepG2 viability: inactive; ATXN2 expr inh: inactive; TGFb inhibitor: inactive; TDP1 cell noCPT: 2.9µM

What do the screens show for `CCOc1ccc(C(=O)COC(=O)c2c(-c3ccccc3)noc2C)cc1`?
ATXN viability: inactive; DT40 TDP1 CPT: inconclusive; HepG2 viability: inactive; ATXN2 expr inh: inactive; TGFb inhibitor: inactive; TDP1 cell noCPT: 21µM

How did COc1ccc(CCN(C)C(=O)CSc2nc3ncc(Cl)cc3[nH]2)cc1OC do in these assays?
ATXN viability: inactive; DT40 TDP1 CPT: inactive; HepG2 viability: inactive; ATXN2 expr inh: inactive; TGFb inhibitor: inactive; TDP1 cell noCPT: inactive

How did Cc1ccc(C(=O)NCC(=O)OCC(=O)c2ccc3ccccc3c2)cc1 do in these assays?
DT40 TDP1 CPT: inactive; HepG2 viability: inactive; TGFb inhibitor: inactive; TDP1 cell noCPT: inactive

Results for COc1cccc(N2CCN(C(=O)C3CCN(S(=O)(=O)c4c(C)noc4/C=C/c4ccccc4F)CC3)CC2)c1 ?
DT40 TDP1 CPT: inconclusive; HepG2 viability: inactive; TGFb inhibitor: inactive; TDP1 cell noCPT: inconclusive

How did O=C(CCC1N=C2c3ccccc3N=C(SCc3ccc(Cl)cc3)N2C1=O)N1CCN(c2ccccc2)CC1 (stereo unspecified) do in these assays?
ATXN viability: inactive; DT40 TDP1 CPT: 16µM; HepG2 viability: inactive; ATXN2 expr inh: inactive; TGFb inhibitor: inactive; TDP1 cell noCPT: 21µM

Results for CCN(CC(=O)Nc1ccc(NC(C)=O)cc1)C(=O)CCCOc1ccc(C(C)(C)C)cc1 ?
ATXN viability: inactive; DT40 TDP1 CPT: 18µM; HepG2 viability: inactive; ATXN2 expr inh: inactive; TGFb inhibitor: inconclusive; TDP1 cell noCPT: 23µM

How did O=[N+]([O-])c1ccc(Sc2nccn2Cc2ccccc2)c([N+](=O)[O-])c1 do in these assays?
ATXN viability: inconclusive; DT40 TDP1 CPT: 6.5µM; HepG2 viability: inactive; ATXN2 expr inh: inactive; TGFb inhibitor: inconclusive; TDP1 cell noCPT: 5.8µM

From PubChem
